Measured values taken from PubChem BioAssay (NCI).
About 79,000 compounds went through this panel and 15% of them were active in at least one assay; those are over-represented in the sample as a whole. A number with no mark means an inactive call. Active and inactive are the calls of the source. No stated cut-off is given here; in the data, active means growth inhibition above about 70%; inactive means the rest.

What was measured:
[1] = NCI Yeast Anticancer Drug Screen. Data for the rad50 strain (AID 155);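 further: 0% = growth of vehicle-only cultures of the same strain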; conditions: S. cerevisiae rad50 strain growth inhibition, hits give high values
How it was run: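 Growth of the mutant yeast was measured after compound exposure and referenced to vehicle-treated cultures.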

[2] = NCI Yeast Anticancer Drug Screen. Data for the mec2-1 strain (AID 157); conditions: S. cerevisiae mec2-1 strain, hits give high values
How it was run: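 Growth inhibition is read against vehicle-treated controls after compound exposure of the mec2-1 yeast strain, which is defective in DNA damage repair or cell cycle control.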

[3] = NCI Yeast Anticancer Drug Screen. Data for the sgs1 mgt1 strain (AID 161);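 further: 0% = growth of cultures given vehicle only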; conditions: S. cerevisiae sgs1 mgt1 strain, hits give high values
How it was run: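 This yeast growth screen uses a strain with defined DNA-repair lesions; compound-treated growth is compared with vehicle-treated growth.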

[4] = NCI Yeast Anticancer Drug Screen. Data for the cln2 rad14 strain (AID 165);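 further: 0% = growth equal to vehicle treated cultures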; conditions: S. cerevisiae cln2 rad14 strain, hits give high values
How it was run: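 Growth inhibition, relative to vehicle-treated controls, is the read-out. The test organism is a yeast strain with defined genetic alterations, cln2 rad14.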

[5] = NCI Yeast Anticancer Drug Screen. Data for the bub3 strain (AID 167); conditions: S. cerevisiae bub3 mutant strain, hits give high values
How it was run: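 Whole-cell yeast assay. The mutant strain was incubated with compounds, and growth inhibition was determined by comparison with vehicle-treated cells.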

[6] = NCI Yeast Anticancer Drug Screen. Data for the mlh1 rad18 strain (AID 175); conditions: S. cerevisiae mlh1 rad18 strain growth inhibition, hits give high values
How it was run: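 Cells of a genetically altered yeast strain, deficient in DNA damage repair, were treated with compound. Their growth was then compared with that of vehicle-treated cultures to give inhibition.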

[7] = at 5.0 µM (retest, dose inferred, filed as 0.5)
[8] = at 50.0 µM (retest, dose inferred, filed as 5.0)

SMILES	growth inhibition [1, 7] [%]	growth inhibition [1, 8]	growth inhibition ([1]; at 50.0 µM)	growth inhibition [2, 7] [%]	growth inhibition [2, 8]	growth inhibition ([2]; at 50.0 µM)	growth inhibition [3, 7] [%]	growth inhibition [3, 8]	growth inhibition ([3]; at 50.0 µM)	growth inhibition [4, 7] [%]	growth inhibition [4, 8]	growth inhibition ([4]; at 50.0 µM)	growth inhibition [5, 7] [%]	growth inhibition [5, 8]	growth inhibition ([5]; at 50.0 µM)	growth inhibition [6, 7] [%]	growth inhibition [6, 8]	growth inhibition ([6]; at 50.0 µM)
C=C1CC/C=C(/C(=O)O)CC[C@H]2[C@@H]1CC2(C)C	-5	58%	63.6%	4	71% (active)	60.1%	3	68%	57.4%	-6	50%	53.6%	0	78% (active)	69.5%	-1	74% (active)	53.2%
CC(C)(C)CC(C)(C)c1ccc(Oc2ccc([N+](=O)[O-])cc2S(=O)(=O)O)cc1	-2	21%	14.8%	-6	-1%	0.05%	-1	32%	64.5%	4	-4%	-23.4%	-2	-13%	5.45%	5	26%	24.7%
CCCC(=O)Oc1ccc(-c2ccc(Br)cc2)cc1	4	93% (active)	92.8% (active)	11	93% (active)	93.6% (active)	3	88% (active)	88.8% (active)	-6	93% (active)	90.2% (active)	39	95% (active)	89.8% (active)	-7	94% (active)	95.8% (active)
COc1ccc(CN2CCCN(Cc3ccc(OC)cc3OC)C2c2cc(Br)ccc2O)c(OC)c1	31	98% (active)	99% (active)	18	100% (active)	95.2% (active)	27	99% (active)	99.2% (active)	12	94% (active)	57.2%	15	98% (active)	27.9%	63	99% (active)	98.7% (active)
CCC1(C)OC(=O)C(c2ccccc2)O1 (stereo not given)	1	-6%	9.2%	-2	7%	-1.85%	5	-5%	-19.5%	2	1%	9.7%	2	3%	-6.45%	-2	-5%	17.1%
CN1C(C)(C)CC(O)(C#N)CC1(C)C	4	99% (active)	98.6% (active)	2	99% (active)	99.7% (active)	1	99% (active)	99.3% (active)	-6	97% (active)	99.2% (active)	-7	99% (active)	99.5% (active)	12	99% (active)	99.4% (active)
COc1ccc(C2CC(c3sc(Nc4ccc(C)cc4)nc3C)=NN2)cc1 (stereo not given)	-1	20%	80.3% (active)	-33	60%	62%	-2	16%	71.4% (active)	-1	38%	69.1%	-4	32%	12.2%	-2	31%	59.9%
CCOC(=O)C1SC(=Nc2cccc(Cl)c2C)N=C1C (stereo not given)	22	83% (active)	85.3% (active)	24	72% (active)	88.1% (active)	23	91% (active)	82% (active)	27	73% (active)	86% (active)	34	88% (active)	89.4% (active)	38	91% (active)	86.2% (active)
COC1C(=[N+]=[N-])C(=O)NC(=O)N1C1OC(COC(c2ccccc2)(c2ccccc2)c2ccccc2)C(O)C1O (stereo not given)	63	63%	69.5%	10	10%	80.7% (active)	18	18%	66.8%	14	14%	77.2% (active)	13	13%	60.2%	15	15%	66.6%
COC(=O)C1(C)CCCC2(C)C3CC(=O)C(C(C)C)=CC3(O)CCC12 (stereo not given)	7	8%	10.7%	-1	-3%	-3.25%	4	-15%	3.1%	-75	-27%	13.7%	5	2%	0.8%	15	19%	-5.95%
